{"source": "PubChem BioAssay (Tox21)", "note": "Inconclusive results are not listed. A call without a number means that no potency is given here. Values without a mark were called inactive. Activity calls are given as the source filed them. Calls follow the shape of the full dose curve."}
{"target": "5-hydroxytryptamine receptor 2A (Homo sapiens) (UniProt P28223)", "sequence (P28223 whole entry, looked up)": "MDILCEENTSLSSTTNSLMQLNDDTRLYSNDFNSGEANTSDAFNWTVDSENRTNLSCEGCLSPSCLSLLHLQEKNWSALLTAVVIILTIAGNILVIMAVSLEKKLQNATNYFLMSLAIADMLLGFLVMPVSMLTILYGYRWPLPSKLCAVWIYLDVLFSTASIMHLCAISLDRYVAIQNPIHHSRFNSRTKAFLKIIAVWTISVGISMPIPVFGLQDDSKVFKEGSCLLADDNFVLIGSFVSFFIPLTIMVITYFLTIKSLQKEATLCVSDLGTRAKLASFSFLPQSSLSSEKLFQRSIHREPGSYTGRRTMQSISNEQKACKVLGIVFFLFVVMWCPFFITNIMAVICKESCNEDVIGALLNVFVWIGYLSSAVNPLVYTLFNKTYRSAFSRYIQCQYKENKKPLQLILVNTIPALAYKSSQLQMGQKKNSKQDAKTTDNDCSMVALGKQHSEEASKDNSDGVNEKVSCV", "assay": "5-hydroxytryptamine receptor 2A (HTR2A) small molecule agonists, cell-based qHTS assay (AID 1963587); also: nearly all actives have a fitted effect of over 30% in size", "settings": "HTR2A-CHO cells, calcium flux fluorescence, agonist mode; series mostly up to 76.8 µM", "excerpt": "National Center for Advancing Translational Sciences [NCATS]\nDivision of Preclinical Innovation [DPI]\nU.S. Environmental Protection Agency [EPA]\nNational Institutes of Environmental Health Sciences [NIEHS]\nNational Toxicology Program [NTP]\nU.S. Food and Drug Administration [FDA]\nThe HTR2A receptor is a subtype of the 5-HT2 receptor that belongs to the serotonin receptor family and is a G protein-coupled receptor (GPCR). The HTR2A-CHO cell line stably expressing human 5-hydroxytryptamine receptor 2A (HTR2A) can be used for screening agonists of interactions between 5-HT2 and its ligands. The HTR2A-CHO calcium flux assay is a homogeneous fluorescence-based assay for detecting the intracellular calcium level using FDSS kinetic plate reader system.\nHTR2A-CHO cells were dispensed at 2000 cells/3uL/well in 1536-well black-clear bottom plates using a Multidrop Dispenser. After the assay plates were incubated at a 37 C/5% CO2 incubator for 18 h, 3 uL of Dye Loading Buffer was transferred to the assay plate by a Flying Reagent Dispenser. The assay plates were incubated at 37 C for 1h. For agonist mode, 23 nL of compounds dissolved in DMSO, positive controls or DMSO only was transferred to the assay plate by a pin tool. The fluorescence intensity in the plates was measured using FDSS 7000EX kinetic plate reader for 2 min at 1 sec intervals."}
{"compound": "CCCN(CCC)c1c([N+](=O)[O-])cc(C(F)(F)F)c(N)c1[N+](=O)[O-]", "Potency": "inactive"}
{"compound": "O=C(Nc1ccc2c(O)c(N=Nc3ccc(N=Nc4ccc(S(=O)(=O)O)cc4)cc3)c(S(=O)(=O)O)cc2c1)c1ccccc1", "Potency": "inactive"}
{"compound": "CCCCCCCCCCCCCCCCCCOCCO", "activation": "-2.03% [at 15.9 µM]"}
{"compound": "CC(=O)NC(=O)c1ccccc1O", "Potency": "inactive"}
{"compound": "CC(C)OC(=O)C(C(=O)OC(C)C)=C1SC=CS1", "Potency": "inactive"}
{"compound": "COc1ccccc1OCC(O)CN1CCN(CC(=O)Nc2c(C)cccc2C)CC1", "note": "(stereo not given)", "Potency": "inactive"}
{"compound": "CCCCCc1ccco1", "Potency": "inactive"}
{"compound": "CC(C)Nc1cccnc1N1CCN(C(=O)c2cc3cc(NS(C)(=O)=O)ccc3[nH]2)CC1", "Potency": "inactive"}
{"compound": "CCC(O)C(C)(C)C", "note": "(stereo not given)", "Potency": "inactive"}
{"compound": "COS(=O)(=O)C(F)(F)F", "Potency": "inactive"}
{"compound": "CCN1CCCC1CNC(=O)c1cc(S(=O)(=O)CC)c(N)cc1OC", "note": "(stereo not given)", "Potency": "inactive"}
{"compound": "CO[Si](CCCNc1ccccc1)(OC)OC", "Potency": "inactive"}
{"compound": "CCC(=O)O[C@]1(C(=O)SCF)[C@H](C)C[C@H]2[C@@H]3C[C@H](F)C4=CC(=O)C=C[C@]4(C)[C@@]3(F)[C@@H](O)C[C@@]21C", "Potency": "inactive"}
{"compound": "CC(C)CCCC(C)NCCC(C)C", "note": "(stereo not given)", "Potency": "inactive"}
{"compound": "CCCCCCCCCOC(=O)c1ccccc1C(=O)OCCCCCCCCC", "Potency": "inactive"}
{"compound": "CC(C)(C)c1n[nH]c(=S)n(N)c1=O", "Potency": "inactive"}
{"compound": "C=C1C(CCl)(CCl)C2(Cl)C(Cl)C(Cl)C1(Cl)C2(Cl)Cl", "note": "(stereo not given)", "Potency": "inactive"}
{"compound": "O=C(OOC(=O)c1ccccc1)c1ccccc1", "Potency": "inactive"}
{"compound": "CNC(=O)CN(CCN(CCN(CC(=O)[O-])CC(=O)NC)CC(=O)[O-])CC(=O)[O-].O.[Gd+3]", "Potency": "inactive"}
{"compound": "c1cc(N(CC2CO2)CC2CO2)ccc1Cc1ccc(N(CC2CO2)CC2CO2)cc1", "note": "(stereo not given)", "Potency": "inactive"}
{"compound": "C=CC(OCC)OCC", "Potency": "inactive"}
{"compound": "Nc1ccc(C(=O)OCC(O)CO)cc1", "note": "(stereo not given)", "Potency": "inactive"}
{"compound": "CCCCCCCCCCOc1cc2c(=O)c(C(=O)OCC)c[nH]c2cc1OCC", "activation": "1.5% [at 7.02 µM]"}
{"compound": "CCCCOCCOC(=O)COc1ccc(Cl)cc1Cl", "Potency": "inactive"}
{"compound": "Nc1ccc(S(=O)(=O)O)c(N)c1", "Potency": "inactive"}
{"compound": "O=C1CCCCCCCCCCOCCCCO1", "Potency": "inactive"}
{"compound": "On1nnc2ccccc21", "Potency": "inactive"}
{"compound": "CC(=O)NO", "Potency": "inactive"}
{"compound": "CN(C[C@@H](CC[N+]12CCC(C3CCCCC3)(CC1)CC2)c1ccc(Cl)c(Cl)c1)C(=O)c1cc(C(F)(F)F)cc(C(F)(F)F)c1", "Potency": "inactive"}
{"compound": "CN(C)C/C=C(/c1ccc(Br)cc1)c1cccnc1", "Potency": "inactive"}
{"compound": "COc1cc(-c2ccc(N=C=O)c(OC)c2)ccc1N=C=O", "Potency": "inactive"}
{"compound": "O=C=Nc1cccc(C(F)(F)F)c1", "Potency": "inactive"}
{"compound": "CCCCCCCCCCCCCCCC(=O)OC[C@H](O)[C@H]1OC(=O)C(O)=C1O", "Potency": "inactive"}
{"compound": "CCCCCCCCCCOS(=O)(=O)O", "Potency": "inactive"}
{"compound": "COC(=O)c1cc(C(=O)OC)cc(S(=O)(=O)O)c1", "Potency": "inactive"}
{"compound": "C[C@@H](O)[C@H](N)C(=O)O", "activation": "1.14% [at 15.9 µM]"}
{"compound": "CC(C)(C)c1cc(CCC(=O)OCCSCCOC(=O)CCc2cc(C(C)(C)C)c(O)c(C(C)(C)C)c2)cc(C(C)(C)C)c1O", "Potency": "inactive"}
{"compound": "COC(=O)CC#N", "Potency": "inactive"}
{"compound": "O=C(CCCCCCCCC#CI)Oc1ccccc1", "Potency": "inactive"}
{"compound": "OCCN1CN(CCO)CN(CCO)C1", "Potency": "inactive"}
